Results filed as inconclusive are left out. Where a call stands in place of a potency, no number is given. Active and inactive are the calls of the source. Calls come from the whole dose curve; as a rule, active = well fitted inhibition curve with a large enough effect; inconclusive = small, poorly fitted or top-dose-only effect; inactive = flat fitted curve, though single readings scatter.
What follows are compounds tested against Ubiquitin carboxyl-terminal hydrolase 1 (Homo sapiens) (UniProt O94782) (assay: Inhibitors of USP1/UAF1: Pilot qHTS (AID 504865; note: nearly all actives have a fitted effect of over 35% in size)). Details: purified USP1/UAF1, Ub-rhodamine cleavage fluorescence; series mostly up to 114 µM.
Chain of Ubiquitin carboxyl-terminal hydrolase 1 (Homo sapiens) (O94782 whole entry, looked up): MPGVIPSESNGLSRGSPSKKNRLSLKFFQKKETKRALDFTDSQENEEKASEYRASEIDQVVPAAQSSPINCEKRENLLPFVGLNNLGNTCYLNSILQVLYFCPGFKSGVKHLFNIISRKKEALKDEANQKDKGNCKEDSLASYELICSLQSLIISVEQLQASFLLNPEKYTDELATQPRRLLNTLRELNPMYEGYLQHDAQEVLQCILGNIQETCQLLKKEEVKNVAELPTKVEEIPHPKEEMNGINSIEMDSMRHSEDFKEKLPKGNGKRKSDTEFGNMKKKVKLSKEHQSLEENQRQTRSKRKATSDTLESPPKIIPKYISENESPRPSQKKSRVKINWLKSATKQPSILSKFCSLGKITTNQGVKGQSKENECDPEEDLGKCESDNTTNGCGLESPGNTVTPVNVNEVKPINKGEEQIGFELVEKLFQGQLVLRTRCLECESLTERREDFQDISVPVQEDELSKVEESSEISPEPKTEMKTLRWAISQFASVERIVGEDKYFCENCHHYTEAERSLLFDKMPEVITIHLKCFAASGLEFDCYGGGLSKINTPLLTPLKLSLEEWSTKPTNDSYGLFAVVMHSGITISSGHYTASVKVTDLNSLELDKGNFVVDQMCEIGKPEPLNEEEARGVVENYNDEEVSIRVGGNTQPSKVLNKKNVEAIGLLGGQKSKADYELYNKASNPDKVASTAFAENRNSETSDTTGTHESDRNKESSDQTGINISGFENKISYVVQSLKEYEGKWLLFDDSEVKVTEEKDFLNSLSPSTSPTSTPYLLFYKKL
How it was run: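 1nM USP1/UAF1 + cpd, 15 min RT; start w/ Ub-Rho 150nM final; kinetic FL 480/540 nm, 6 reads q60 s. Buffer 50mM HEPES pH 7.8, 0.5mM EDTA, 1mM TCEP, 0.01% Tween-20, 0.1 mg/ml BSA.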
Potency is the fitted concentration of half-maximal effect.

| SMILES | Potency |
| --- | --- |
| NCC(O)CC(=O)O (stereo not given) | inactive |
| CCCCCCCCCCCCCCCCCCCCCC(=O)Nc1ccn([C@@H]2O[C@H](CO)[C@@H](O)[C@@H]2O)c(=O)n1 | inactive |
| CC1C(=O)CC2C3(C)CCC2(C(C)C(=O)O)C(=O)C13 (stereo not given) | inactive |
| CCc1ccc(S(=O)(=O)O)cc1 | inactive |
| COc1ccc(C(=O)CCC(=O)O)c2ccccc12 | inactive |
| CC(=O)N[C@@H]1C(O[C@H]2O[C@H](C(=O)O)C(O)[C@H](O)[C@H]2O)[C@H](O)[C@@H](CO)O[C@H]1O[C@@H]1C(C(=O)O)O[C@@H](O[C@H]2[C@H](O)[C@@H](CO)OC(O)[C@@H]2NC(C)=O)[C@H](O)[C@H]1O (stereo not given in full) | inactive |
| CC(=O)[O][Al][O]C(C)=O | inactive |
| CCCCC[C@H](O)/C=C/[C@H]1[C@H](O)CC(=O)[C@@H]1C/C=C\CCCC(=O)O | inactive |
| CC(CCc1ccc(O)cc1)NCC(O)c1ccc(O)cc1 (stereo not given) | inactive |
| CC(=O)Oc1cccc(C(=O)O)c1OC(C)=O | inactive |
| CC(=O)N=c1sc(S(N)(=O)=O)nn1C | inactive |
| CCCOc1cc(N)ccc1C(=O)OCCN(CC)CC | inactive |
| CN(C)c1ccc(C(=C2C=CC(=[N+](C)C)C=C2)c2c(O)c(S(=O)(=O)[O-])cc3cc(S(=O)(=O)O)ccc23)cc1 | 56.2 µM (active) |
| O=C(CCCN1CCN2CCCC2C1)c1ccc(F)cc1 (stereo not given) | inactive |
| NC(=S)NS(=O)(=O)c1ccc(N)cc1 | inactive |
| F[Si-2](F)(F)(F)(F)F | inactive |
| Oc1cc(O)cc(O)c1 | inactive |
| O=C(O)[C@H]1C(=CCO)O[C@H]2CC(=O)N12 | inactive |
| O.O.O.O.O.O.O.O=S(=O)([O-])[O-].[Co+2] | inactive |
| Cc1ccc(C(C)(C)c2ccc(C)cc2)cc1 | inactive |

| SMILES | Potency |
| --- | --- |
| COc1cc(NCCCC(C)N)c2ncccc2c1 (stereo not given) | 11.2 µM (active) |
| CC(C)c1ncc([N+](=O)[O-])n1C | inactive |
| NC(=S)N=Nc1ccc(NN=C(N)N)cc1 | 44.7 µM (active) |
| O=C(O)CCC/C=C\C[C@@H]1[C@@H](/C=C/[C@@H](O)COc2cccc(Cl)c2)[C@H](O)C[C@@H]1O | inactive |
| CCN(CC)CCOc1ccc2nc(N(C)C)sc2c1 | inactive |
| CNC(=O)OCc1cccc(COC(=O)NC)n1 | inactive |
| O=C1c2ccccc2C(=O)C1c1ccc(F)cc1 | inactive |
| O=P(O)(O)OP(=O)(O)O | inactive |
| O=C1N=C2SCCN2C(=O)C1Cc1ccc(Cl)cc1 (stereo not given) | inactive |
| OC1OC[C@@H](O)[C@H](O)[C@@H]1O (stereo not given in full) | inactive |
| CCCC(CCC)C(=O)OC1C[C@H]2CC[C@@H](C1)[N+]2(C)C (stereo not given in full) | inactive |
| CC(C)(C)CC(C)(C)c1cc(Cc2cc(C(C)(C)CC(C)(C)C)cc(-n3nc4ccccc4n3)c2O)c(O)c(-n2nc3ccccc3n2)c1 | inactive |
| O=P(O)(O)CP(=O)(O)O | inactive |
| CC(=O)[C@H]1CC[C@H]2[C@@H]3C=CC4=CC(=O)CC[C@@]4(C)[C@H]3CC[C@]12C | inactive |
| CN(C)CCCSc1ccccc1NC(=O)/C=C/c1ccccc1 | inactive |
| CC1(C)S[C@@H]2[C@H](NC(=O)C3(N)CCCCC3)C(=O)N2[C@H]1C(=O)O | inactive |
| CN(Cc1ccccc1)Cc1ccccc1 | inactive |
| Cc1cccc(C)c1NC(=O)C1CCCCN1C (stereo not given) | inactive |
| CNC(=O)[C@H](Cc1c[nH]c2ccccc12)NC(=O)[C@@H](CC(=O)NO)CC(C)C | inactive |
| CC1(O)CCC(C(C)(C)O)CC1 (stereo not given) | inactive |

— PubChem BioAssay (NCATS)
